Experimental data as given in PubChem BioAssay (NCATS).
Records with an inconclusive call do not appear. Active and inactive are the calls of the source. Calls follow the shape of the dose curve; as a rule, active = well fitted inhibition curve with a large enough effect; inconclusive = small, poorly fitted or top-dose-only effect; inactive = no such curve, though single readings can be large or run the other way.

Experiment: qHTS to identify inhibitors of the type 1 interferon - major histocompatibility complex class I in skeletal muscle: primary screen against the NCATS Mechanism Interrogation Plate v5.0 (MIPE) Libary (AID 1347411); also: nearly all actives have a fitted effect of over 65% in size;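 as to activity change, negative = inhibition: plate controls were vehicle for no effect and reference inhibitor for full effect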
Conditions: iHSKM cells + IFN-b, HiBiT-tagged MHC-I luminescence, 24 h; series mostly up to 45.8 µM; activity change, negative = inhibition: at the top concentration
How it was run: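 IFN-beta-driven (4 ng/ml) HLA-B-HiBit expression in CRISPR-tagged C25cl48 myoblasts; compounds 11-pt, 1:3, max 46 uM, 24 hr exposure; lytic NanoLuc complementation luminescence.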
Potency is read from the fitted curve at half-maximal effect.

| Compound | activity change, negative = inhibition | Potency |
| --- | --- | --- |
| O=C(c1cncc(Br)c1)N1CCC(N2CCCC2)CC1 | -17.7% (inactive) | – |
| COc1cc2c(Oc3ccc4[nH]c(C)cc4c3F)ncnc2cc1OCCCN1CCCC1 | – | 20.8 µM (active) |
| CNC(=O)c1nn(C)c2c1C(C)(C)Cc1cnc(Nc3ccc(N4CCN(C)CC4)cc3)nc1-2 | – | 5.23 µM (active) |
| CNC(=O)c1c(F)cccc1Nc1nc(Nc2cc3c(cc2OC)CCN3C(=O)CN(C)C)nc2[nH]ccc12 | – | 7.39 µM (active) |
| Cn1c(CNc2ccc(C(=N)N)cc2)nc2cc(C(=O)N(CCC(=O)O)c3ccccn3)ccc21 | 5.59% [at 0.314 µM] (inactive) | – |
| O=c1[nH]nc(Sc2ncc([N+](=O)[O-])s2)n1-c1ccc2c(c1)OCCO2 | – | 6.58 µM (active) |
| CC[C@@H]1C(=O)N(C)c2cnc(Nc3ccc(C(=O)NC4CCC(N5CCN(CC6CC6)CC5)CC4)cc3OC)nc2N1C(C)C (stereo not given in full) | – | 6.58 µM (active) |
| COc1ccc2c(c1)CC[C@@H](CN(C)CC(=O)O)[C@H]2c1ccccc1 | 19.7% [at 91.7 µM] (inactive) | – |
| CCN(CC)CCCCNc1ncc2cc(-c3cc(OC)cc(OC)c3)c(NC(=O)NC(C)(C)C)nc2n1 | – | 29.4 µM (active) |
| c1nc2nc(Nc3ccc(N4CCOCC4)cc3)nc(NC3CCCCC3)c2[nH]1 | – | 2.94 µM (active) |
| CNC(=O)CN1CCC(Oc2cc3c(Nc4cccc(Cl)c4F)ncnc3cc2OC)CC1 | -4.22% (inactive) | – |
| Cc1ccc(C(=O)Nc2ccc(CN3CCN(C)CC3)c(C(F)(F)F)c2)cc1C#Cc1cnc2cccnn12 | – | 4.15 µM (active) |
| C[C@]12CC[C@H](O)CC1=CCC1C2CC[C@]2(C)C(n3cnc4ccccc43)=CCC12 (stereo not given in full) | -24.7% (inactive) | – |
| Cc1cc(Nc2ncnc3ccc(-c4ccc(CNCCS(C)(=O)=O)o4)cc23)ccc1Oc1ccn2ncnc2c1 | -18.1% (inactive) | – |
| CC[C@@]1(O)C(=O)OCc2c1cc1n(c2=O)Cc2cc3cc(O)ccc3nc2-1 | – | 3.3 µM (active) |
| CN1CCN(Cc2ccc(NC(=O)Nc3ccc(Oc4cc(NC(=O)C5CC5)ncn4)cc3)cc2C(F)(F)F)CC1 | – | 0.415 µM (active) |
| CCCNC(=O)Nc1ccc(Oc2ncnc3cc(OC)c(OC)cc23)cc1Cl | -6.63% (inactive) | – |
| CC(C)(C)c1cc(C(C)(C)C)c(NC(=O)c2c[nH]c3ccccc3c2=O)cc1O | – | 23.4 µM (active) |

| Compound | activity change, negative = inhibition | Potency |
| --- | --- | --- |
| COCCn1c2c([n+](Cc3cnccn3)c1C)C(=O)c1ccccc1C2=O | – | 2.34 µM (active) |
| CN1CCC(CNc2ccc3ncc(-c4cccc(OC(F)(F)F)c4)n3n2)CC1 | – | 14.7 µM (active) |
| NC(=O)c1cccc2cn(-c3ccc([C@@H]4CCCNC4)cc3)nc12 | -23.8% (inactive) | – |
| N#Cc1c(O)c2c(-c3ccc(-c4ccccc4O)cc3)csc2[nH]c1=O | 9.1% (inactive) | – |
| Cc1ccc(NC(=O)C2(c3ccc4c(c3)OC(F)(F)O4)CC2)nc1-c1cccc(C(=O)O)c1 | -16.4% (inactive) | – |
| CC1COC2(CCN(c3nc(=O)c4cc(C(F)(F)F)cc([N+](=O)[O-])c4s3)CC2)O1 (stereo not given) | 4.5% (inactive) | – |
| CNC(=O)c1ccc(N2C(=S)N(c3cnc(C#N)c(C(F)(F)F)c3)C(=O)C23CCC3)cc1F | -26.2% (inactive) | – |
| CCN(CC)CCNC(=O)c1ccc2nc(-c3ccccc3)c(-c3ccc(CN4CCC(n5c(=O)[nH]c6ccccc65)CC4)cc3)nc2c1 | – | 6.58 µM (active) |
| O=C(O)c1ccc2c(c1)nc(Nc1cccc(Cl)c1)c1ccncc12 | – | 16.5 µM (active) |
| CC(=O)OCC(=O)[C@@]1(O)[C@H](C)C[C@H]2[C@@H]3C=C(C)C4=Cc5c(cnn5-c5ccccc5)C[C@]4(C)[C@@H]3[C@@H](O)C[C@@]21C | 3.21% (inactive) | – |
| CC[C@@H]1C(=O)N(C)c2cnc(Nc3ccc(C(=O)NC4CCN(C)CC4)cc3OC)nc2N1C1CCCC1 | – | 16.5 µM (active) |
| Cc1c(C)n(Cc2ccc(-c3ccccc3C(=O)O)cc2)c2ccc(C(=O)N[C@@H](C)c3ccc([N+](=O)[O-])cc3)cc12 | -22.5% (inactive) | – |
| O=C(NCCS(=O)(=O)c1ccc(C(F)(F)F)cn1)c1ccc(Cl)cc1 | -2.81% (inactive) | – |
| CN(c1ncccc1CNc1nc(Nc2ccc3c(c2)CC(=O)N3)ncc1C(F)(F)F)S(C)(=O)=O | – | 4.66 µM (active) |
| CCCCCCCCCC(=O)N[C@@H](Cc1c[nH]c2ccccc12)C(=O)N[C@H](CC(N)=O)C(=O)N[C@@H](CC(=O)O)C(=O)N[C@@H]1C(=O)NCC(=O)N[C@@H](CCCN)C(=O)N[C@@H](CC(=O)O)C(=O)N[C@H](C)C(=O)N[C@@H](CC(=O)O)C(=O)NCC(=O)N[C@H](CO)C(=O)N[C@@H]([C@@H](C)CC(=O)O)C(=O)N[C@@H](CC(=O)c2ccccc2N)C(=O)O[C@@H]1C | 1.7% [at 15.5 µM] (inactive) | – |
| CC(C)(C)c1cnc(CSc2cnc(NC(=O)C3CCNCC3)s2)o1 | – | 0.262 µM (active) |
| Cc1nc(Nc2n[nH]c3c2CN(C(=O)N[C@H](CN(C)C)c2ccccc2)C3(C)C)c2sccc2n1 | – | 0.0523 µM (active) |
